From article PMC10668032, “Altered binding affinity of SIX1-Q177R correlates with enhanced WNT5A and WNT pathway effector expression in Wilms tumor”
Whole data set: some 33,000 sequences, median “e-score” near -0.053, cut for the highest 2% near 0.38. This is one part of a sample in which the highest values are shown more often than they occur.

target: T1, SIX1 homeodomain (reference allele) (human, UniProt Q15475 108-198); assay: universal protein binding microarray; Universal all-10-mer PBM (8x60K, AMADID 030236), 300 nM GST-tagged protein, Alexa Fluor 488 anti-GST; buffer, salt, pH and temperature not stated (as in Berger); high values mean tight binding; details: protein: ivt; tags: N-terminal GST; dsDNA, one strand shown
T1 sequence: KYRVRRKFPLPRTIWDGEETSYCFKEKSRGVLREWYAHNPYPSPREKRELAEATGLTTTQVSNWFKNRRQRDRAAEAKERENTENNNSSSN
Procedure, shortened: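 GST-tagged homeodomains were made by in vitro transcription/translation and quantified by anti-GST western blot against a recombinant GST standard curve. They were applied in duplicate at 300 nM final concentration to universal 'all 10-mer' protein binding microarrays (8×60K format). Binding was quantified as 8-mer E-scores with the Universal PBM Analysis Suite.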

Sequence | binding signal
TACCCCTA | 0.34 ± 0.00513 E-score
GTGATATA | 0.419 ± 0.016 E-score
GAGTATAC | 0.262 ± 0.0252 E-score
CGGAGATA | 0.314 ± 0.0255 E-score
ATCACATC | 0.284 ± 0.0264 E-score
CCGATCCG | 0.428 ± 0.0349 E-score
AACGGGTA | 0.159 ± 0.0738 E-score
GTCGGATA | 0.407 ± 0.00687 E-score
ATCCAGTA | 0.242 ± 0.0094 E-score
GGATCATA | 0.433 ± 0.0211 E-score
CCATCTCA | 0.164 ± 0.00629 E-score
TACCGCGA | 0.25 ± 0.0197 E-score
CGGATAAC | 0.339 ± 0.0303 E-score
ACACCTAC | 0.191 ± 0.0849 E-score
ACATGATC | 0.279 ± 0.0144 E-score
ATCTGACC | 0.282 ± 0.0195 E-score
CGTAGATA | 0.23 ± 0.0417 E-score
ATACCCCC | 0.454 ± 0.015 E-score
TACCAATA | 0.204 ± 0.0104 E-score
ATACCTAA | 0.273 ± 0.0487 E-score
AGAATGAT | 0.216 ± 0.0443 E-score
GGTATACA | 0.3843 ± 0.00371 E-score
CAATCCCA | 0.177 ± 0.00991 E-score
CGTGACAC | 0.2472 ± 0.00208 E-score
TACACCGA | 0.361 ± 0.0113 E-score

Sequence | binding signal
TGATCCCA | 0.3763 ± 0.00132 E-score
GTTGGATA | 0.295 ± 0.00342 E-score
ACACCAAC | 0.224 ± 0.00659 E-score
ACCGGAGA | 0.201 ± 0.00786 E-score
ATAGCCCC | 0.181 ± 0.0335 E-score
ATCCTGTC | 0.228 ± 0.0128 E-score
GGTTATCA | 0.21 ± 0.00931 E-score
TAAACTGA | 0.158 ± 0.0427 E-score
ATCATACG | 0.269 ± 0.0223 E-score
ATTACATC | 0.248 ± 0.072 E-score
ACGGATTG | 0.179 ± 0.0302 E-score
CGATCACC | 0.34 ± 0.0407 E-score
ATATCCCG | 0.42 ± 0.0102 E-score
TAGTGTCA | 0.245 ± 0.0279 E-score
GGATCACA | 0.4356 ± 0.00108 E-score
ATGATAAT | 0.168 ± 0.0146 E-score
CAGGTATC | 0.4642 ± 0.00145 E-score
CCGGTATA | 0.343 ± 0.0129 E-score
AATATCTA | 0.259 ± 0.0807 E-score
CGGATCTA | 0.318 ± 0.04 E-score
TCCCCTCA | 0.175 ± 0.0645 E-score
ACACCATC | 0.312 ± 0.0186 E-score
AGTATAAT | 0.265 ± 0.0967 E-score
GATCGCCA | 0.211 ± 0.0516 E-score
CCAACACC | 0.291 ± 0.0364 E-score

Sequence | binding signal
CCGATCCA | 0.29 ± 0.0686 E-score
ACCGATCA | 0.2912 ± 0.000771 E-score
ATCCGGTG | 0.405 ± 0.026 E-score
GGATAGGA | 0.28 ± 0.0103 E-score
GATACATA | 0.398 ± 0.0255 E-score
ATCCGTCG | 0.239 ± 0.00454 E-score
GGGATTAC | 0.167 ± 0.011 E-score
ATAGCAGG | 0.29151 ± 0.000127 E-score
TACGGATA | 0.401 ± 0.0137 E-score
CGCATACC | 0.266 ± 0.0145 E-score
AGCGATAC | 0.453 ± 0.01 E-score
TCTCCAGA | 0.165 ± 0.00783 E-score
CAGCGATC | 0.265 ± 0.0201 E-score
ATCTGATA | 0.446 ± 0.0144 E-score
ACACCACT | 0.378 ± 0.0238 E-score
ACCCGGCT | 0.22 ± 0.0443 E-score
CGCGTATC | 0.424 ± 0.00815 E-score
CAGAACAA | 0.176 ± 0.0355 E-score
GAGCCATA | 0.183 ± 0.0105 E-score
AGGTGTGA | 0.204 ± 0.0237 E-score
TATGCGAA | 0.164 ± 0.0286 E-score
CTCAGGTA | 0.16 ± 0.0411 E-score
GGTATAAA | 0.286 ± 0.0691 E-score
ATCGGATC | 0.426 ± 0.0203 E-score
ATCAAAAA | 0.153 ± 0.0897 E-score

Sequence | binding signal
GATCAACC | 0.319 ± 0.0399 E-score
CAGGGATC | 0.42 ± 0.0412 E-score
ATGAGCTC | 0.166 ± 0.0357 E-score
ACCGGATC | 0.417 ± 0.0393 E-score
CTTATACC | 0.275 ± 0.0521 E-score
AGAGATAC | 0.38 ± 0.00418 E-score
CTATCAAG | 0.155 ± 0.0723 E-score
AAGCGTAT | 0.231 ± 0.0511 E-score
CTTGGATA | 0.236 ± 0.024 E-score
ATCCCCTA | 0.374 ± 0.0124 E-score
CTCCAGGA | 0.161 ± 0.0145 E-score
CCTGATCA | 0.306 ± 0.0156 E-score
CACATATC | 0.404 ± 0.0155 E-score
AATACCCT | 0.384 ± 0.0168 E-score
ACACCCAT | 0.271 ± 0.0323 E-score
AGCTATAC | 0.235 ± 0.02 E-score
GGTAGATA | 0.336 ± 0.0074 E-score
CCCGATAC | 0.438 ± 0.0253 E-score
ATCTTGTC | 0.153 ± 0.0184 E-score
CCATCCGG | 0.235 ± 0.079 E-score
CGAATACC | 0.233 ± 0.0485 E-score
ACTGTATC | 0.367 ± 0.00948 E-score
ATACCCAA | 0.401 ± 0.0166 E-score
AATACGGA | 0.169 ± 0.0478 E-score
AATCCGGT | 0.252 ± 0.0106 E-score

Sequence | binding signal
GTATTAAC | 0.272 ± 0.0619 E-score
CCCTGATC | 0.33 ± 0.0305 E-score
ATTATAGC | 0.176 ± 0.0442 E-score
CACTCCGG | 0.195 ± 0.0209 E-score
CTGGATCC | 0.351 ± 0.0527 E-score
ATGCAATA | 0.192 ± 0.0352 E-score
AGCATGAT | 0.2 ± 0.0238 E-score
TAGATCCA | 0.227 ± 0.0321 E-score
CTATCCAG | 0.199 ± 0.0567 E-score
ATATGGCG | 0.223 ± 0.0647 E-score
GACACCAC | 0.439 ± 0.0198 E-score
CTACCATA | 0.167 ± 0.0746 E-score
TACTGACA | 0.182 ± 0.0373 E-score
CGATACCA | 0.455 ± 0.0104 E-score
GATCGTGC | 0.276 ± 0.0195 E-score
CGGGATCA | 0.417 ± 0.0124 E-score
CAGATCAA | 0.298 ± 0.00526 E-score
ATCATCGC | 0.326 ± 0.0174 E-score
GCATATGA | 0.167 ± 0.0211 E-score
ATGATATA | 0.414 ± 0.0235 E-score
GATACCAA | 0.4303 ± 0.00174 E-score
TCAGATAA | 0.21 ± 0.0582 E-score
AGCTATCG | 0.284 ± 0.0882 E-score
AACACCCC | 0.268 ± 0.0366 E-score
GATCCTGC | 0.353 ± 0.0135 E-score

Sequence | binding signal
GGAATACC | 0.295 ± 0.024 E-score
CCGTCTCG | 0.232 ± 0.00359 E-score
ACAATACC | 0.318 ± 0.028 E-score
ATGTATCG | 0.38 ± 0.0144 E-score
ATATTATG | 0.299 ± 0.0542 E-score
ACACGGAT | 0.4012 ± 0.00112 E-score
AGAAGATA | 0.201 ± 0.105 E-score
ATCACTGG | 0.215 ± 0.00955 E-score
AACCCGAT | 0.25 ± 0.0182 E-score
ACCGATAT | 0.396 ± 0.00927 E-score
ACGATCGT | 0.154 ± 0.0131 E-score
GTATTAAA | 0.246 ± 0.142 E-score
CCCAGATA | 0.302 ± 0.0141 E-score
TATATATA | 0.344 ± 0.0349 E-score
ACACCTCG | 0.3009 ± 0.00176 E-score
ATATCTCG | 0.378 ± 0.0423 E-score
ATCAAGAT | 0.209 ± 0.0291 E-score
TGGATACA | 0.351 ± 0.0427 E-score
TATACCCA | 0.401 ± 0.0193 E-score
GGATCGAA | 0.267 ± 0.0826 E-score
ACACGATG | 0.156 ± 0.0256 E-score
GAGGGATC | 0.397 ± 0.00899 E-score
ATCACCCA | 0.308 ± 0.00677 E-score
ATCACTTA | 0.273 ± 0.0813 E-score
ATATTAGG | 0.257 ± 0.0151 E-score

Sequence | binding signal
CGACAGAA | 0.153 ± 0.115 E-score
ACGCGATC | 0.275 ± 0.00505 E-score
ATATCACC | 0.463 ± 0.0204 E-score
CTGGTCTA | 0.201 ± 0.0694 E-score
ACTGATAG | 0.315 ± 0.0253 E-score
GCTATACC | 0.284 ± 0.0448 E-score
ATACATGG | 0.3102 ± 0.0018 E-score
CAATACGA | 0.207 ± 0.026 E-score
CAACACCG | 0.268 ± 0.021 E-score
AGTAAGAT | 0.191 ± 0.00535 E-score
TACCCGGA | 0.332 ± 0.00363 E-score
AGATCAGA | 0.215 ± 0.0541 E-score
CTATACGC | 0.215 ± 0.0251 E-score
CTGCTATC | 0.292 ± 0.00957 E-score
GGCCGATA | 0.29107 ± 0.000269 E-score
CGACTATC | 0.246 ± 0.0396 E-score
ACGGATAT | 0.4283 ± 0.00251 E-score
ACTATCAA | 0.253 ± 0.0636 E-score
GCTAGATA | 0.255 ± 0.0399 E-score
GTATGATA | 0.426 ± 0.00336 E-score
AGTCGGAT | 0.296 ± 0.0281 E-score
CCACTATC | 0.227 ± 0.0482 E-score
